# Test results: PubChem BioAssay (NCI)
# The panel holds about 83,000 compounds, 20% with a hit somewhere; the sample as a whole holds those more often.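 Activity criterion: percent growth below 10, measured after cells in 96-well plates were exposed to a single compound concentration for 48 hours.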 Calls of active or inactive are those of the source.
# System: NCI-H23 lung
# Test: NCI-60 one-dose screen, 48 h (100 = growth as untreated, 0 = no growth, -100 = all killed)
# Settings: 10 µM unless noted
row,Structure (SMILES),growth
1,O=C(Nc1cccc2ccccc12)c1cc2ccccc2cc1O,8.03% (active)
2,C=C(C)[C@@H]1CC[C@]2(COCCC#N)CC[C@]3(C)[C@H](CC[C@@H]4[C@@](C)(CCCNCCC#N)[C@H](C(=C)C)CC[C@]43C)[C@@H]12,29% [100 µM] (inactive)
3,Cc1ccc(-c2cn(C/C=C3\C=CN(S(=O)(=O)c4ccccc4)CC3)nn2)cc1,96.1% (inactive)
4,CN(C)c1ccc(-c2ccc(-c3ccc(C(=N)N)cc3)s2)cc1,-46.4% (active)
5,CCOC(=O)c1nn(C2CCCCO2)c2ccc(NC(=O)CN3CCOCC3)cc12 (stereo unspecified),99.7% (inactive)
6,Cn1cc(-c2noc(-c3cn(C)c4ncc(Br)cc34)n2)c2cc(Cl)ccc21,75.1% (inactive)
7,Cc1cc2c(C(C)C)c(O)c(O)c(C=NCc3ccoc3)c2c(O)c1-c1c(C)cc2c(C(C)C)c(O)c(O)c(C=NCc3ccco3)c2c1O,23.5% (inactive)
8,Cc1cccc(C[C@H](NC(=O)Nc2ccc(C)cc2F)C(=O)N[C@@H]2C(=O)N3C[C@H](O)C[C@H]3C(=O)N3CCN(C)C[C@H]3C(=O)N[C@@H](C)C(=O)N3C[C@H](C)C[C@H]3C(=O)O[C@H]2C)c1,38.1% (inactive)
9,COc1cc2c(c(Br)c1N)-c1cc(Br)c(N)cc1C2=O,49.9% (inactive)
10,CCN(CC)CCSC(=O)C(O)(c1ccccc1)C1CCCC1 (stereo unspecified),99.4% (inactive)
11,CCN(CC)CCCOc1ccc2c(c1)O/C(=C\c1cccc(OC)c1)C2=O,83.9% (inactive)
12,CCOC(=O)/C(C#N)=C(\C)CCc1ccccc1,91.8% (inactive)
13,O=C(CCN1CCCCC1)c1ccc(Cl)cc1,110% (inactive)
14,C[C@H]1[C@H](C)CC[C@]2(C(=O)O)CC[C@]3(C)C(=CC[C@@H]4[C@@]5(C)C/C(=C/c6ccco6)C(=O)C(C)(C)[C@@H]5CC[C@]43C)[C@H]12,-81.1% [100 µM] (active)
15,Cc1ccc(NC(=O)N[C@@H](Cc2cc(F)cc(F)c2)C(=O)N[C@@H]2C(=O)N3CCC[C@H]3C(=O)N3CCOC[C@H]3C(=O)N[C@@H](C)C(=O)N3C[C@H](C)C[C@H]3C(=O)O[C@H]2C)cc1,33.5% (inactive)
16,CCCCOC(=O)c1c(C)[nH]c(/C=C2\N=C(c3ccc[nH]3)C=C2OC)c1C,-11.3% (active)
17,O=C(O)c1cn(C2CC2)c2cc(N3CCN(Cc4cc(Cl)ccc4O)CC3)c(F)cc2c1=O,78.8% (inactive)
18,C[n+]1cccc(NC(=O)c2ccc3ccc4ccc(C(=O)Nc5ccc[n+](C)c5)nc4c3n2)c1,32.3% (inactive)
19,O=c1cc(-c2ccccc2)oc2cc(OCc3cn(Cc4ccc(F)cc4)nn3)cc(O)c12,45.8% [100 µM] (inactive)
20,CCc1ccc(NC(=O)N[C@@H](Cc2cc(F)cc(F)c2)C(=O)N[C@@H]2C(=O)N3C[C@H](O)C[C@H]3C(=O)N3CCOC[C@H]3C(=O)N[C@@H](C)C(=O)N3C[C@H](C)C[C@H]3C(=O)O[C@H]2C)cc1,34.5% (inactive)
21,C=C(CC(=O)OC)C(C)=O,105% (inactive)
22,O=C1/C(=C\c2cn(CC(O)CN3CCCCC3)c3ccccc23)c2ccccc2N1c1c(Cl)cccc1Cl (stereo unspecified),-47.4% (active)
23,CC/C=C(\C)C(CCC)(CN=O)C(=O)OCC (stereo unspecified),99.7% (inactive)
24,CN(C)C(=S)Sc1ccc([N+](=O)[O-])cc1[N+](=O)[O-],44.4% (inactive)

# System: NCI-H226 lung
# Test: as above
# Settings: 10 µM unless noted
row,Structure (SMILES),growth
1,CC(C)C1=NOC(=O)C1=Cc1cn(-c2ccccc2)nc1-c1ccccc1,95.2% (inactive)
2,CCN(CC)CCCNCc1cc(-c2ccccc2)nc2ccccc12,86.5% (inactive)
3,CCOC(=O)CCC[P+](c1ccccc1)(c1ccccc1)c1ccccc1,108% (inactive)
4,Cc1cccc(C[C@H](NC(=O)Nc2ccc(Cl)cc2F)C(=O)N[C@@H]2C(=O)N3C[C@H](O)C[C@H]3C(=O)N3CCN(C)C[C@H]3C(=O)N[C@@H](C)C(=O)N3C[C@H](C)C[C@H]3C(=O)O[C@H]2C)c1,45.2% (inactive)
5,COc1cc(C)cc2oc3oc(=O)c(C(=O)c4cc5cc(Br)ccc5o4)cc3c(=O)c12,96.7% (inactive)
6,COc1ccc(CC(C#N)c2ccc(Cl)cc2)cc1 (stereo unspecified),87.5% (inactive)
7,Clc1ccc(/C=N/Nc2nc3ccccc3s2)c(Cl)c1,100% (inactive)
8,Nc1nc(SCc2cccc([N+](=O)[O-])c2)c2[nH]cnc2n1,90% (inactive)
9,COC(=O)[C@]12CCC(C)(C)C[C@H]1C1=CC[C@@H]3[C@@]4(C)C/C(=C/c5cccnc5)C(=O)C(C)(C)[C@@H]4CC[C@@]3(C)[C@]1(C)CC2,-51.7% [100 µM] (active)
10,Cn1cc(-c2nnc(-c3cn(C)c4ncccc34)o2)c2ccccc21,64.9% (inactive)
11,Cc1ccc(C2=C/C(=C/c3ccc(Br)cc3)C(=O)N2CCc2ccc(S(N)(=O)=O)cc2)cc1,97% (inactive)
12,COc1ccc2nc3cc(Cl)ccc3c(Nc3ccc(O)cc3)c2c1,74.4% (inactive)
13,CCCCN(CC)CC(CC)Nc1cc(OC)cc2cccnc12 (stereo unspecified),107% (inactive)
14,O=C(Nc1cccc2ccccc12)c1cc2ccccc2cc1O,12.5% (inactive)
15,C=C(C)[C@@H]1CC[C@]2(COCCC#N)CC[C@]3(C)[C@H](CC[C@@H]4[C@@](C)(CCCNCCC#N)[C@H](C(=C)C)CC[C@]43C)[C@@H]12,42.6% [100 µM] (inactive)
16,Cc1ccc(-c2cn(C/C=C3\C=CN(S(=O)(=O)c4ccccc4)CC3)nn2)cc1,99.5% (inactive)
17,CN(C)c1ccc(-c2ccc(-c3ccc(C(=N)N)cc3)s2)cc1,87.4% (inactive)
18,CCOC(=O)c1nn(C2CCCCO2)c2ccc(NC(=O)CN3CCOCC3)cc12 (stereo unspecified),106% (inactive)
19,Cn1cc(-c2noc(-c3cn(C)c4ncc(Br)cc34)n2)c2cc(Cl)ccc21,88% (inactive)

row,Structure (SMILES),growth
1,Cc1cc2c(C(C)C)c(O)c(O)c(C=NCc3ccoc3)c2c(O)c1-c1c(C)cc2c(C(C)C)c(O)c(O)c(C=NCc3ccco3)c2c1O,72% (inactive)
2,Cc1cccc(C[C@H](NC(=O)Nc2ccc(C)cc2F)C(=O)N[C@@H]2C(=O)N3C[C@H](O)C[C@H]3C(=O)N3CCN(C)C[C@H]3C(=O)N[C@@H](C)C(=O)N3C[C@H](C)C[C@H]3C(=O)O[C@H]2C)c1,53.9% (inactive)
3,COc1cc2c(c(Br)c1N)-c1cc(Br)c(N)cc1C2=O,-24.1% (active)
4,CCN(CC)CCSC(=O)C(O)(c1ccccc1)C1CCCC1 (stereo unspecified),93.1% (inactive)
5,CCN(CC)CCCOc1ccc2c(c1)O/C(=C\c1cccc(OC)c1)C2=O,87.8% (inactive)
6,CCOC(=O)/C(C#N)=C(\C)CCc1ccccc1,102% (inactive)
7,O=C(CCN1CCCCC1)c1ccc(Cl)cc1,94.6% (inactive)
8,C[C@H]1[C@H](C)CC[C@]2(C(=O)O)CC[C@]3(C)C(=CC[C@@H]4[C@@]5(C)C/C(=C/c6ccco6)C(=O)C(C)(C)[C@@H]5CC[C@]43C)[C@H]12,-52.3% [100 µM] (active)
9,Cc1ccc(NC(=O)N[C@@H](Cc2cc(F)cc(F)c2)C(=O)N[C@@H]2C(=O)N3CCC[C@H]3C(=O)N3CCOC[C@H]3C(=O)N[C@@H](C)C(=O)N3C[C@H](C)C[C@H]3C(=O)O[C@H]2C)cc1,30.5% (inactive)
10,CCCCOC(=O)c1c(C)[nH]c(/C=C2\N=C(c3ccc[nH]3)C=C2OC)c1C,-0.091% (active)
11,O=C(O)c1cn(C2CC2)c2cc(N3CCN(Cc4cc(Cl)ccc4O)CC3)c(F)cc2c1=O,82.8% (inactive)
12,C[n+]1cccc(NC(=O)c2ccc3ccc4ccc(C(=O)Nc5ccc[n+](C)c5)nc4c3n2)c1,5.55% (active)
13,O=c1cc(-c2ccccc2)oc2cc(OCc3cn(Cc4ccc(F)cc4)nn3)cc(O)c12,60.9% [100 µM] (inactive)
14,CCc1ccc(NC(=O)N[C@@H](Cc2cc(F)cc(F)c2)C(=O)N[C@@H]2C(=O)N3C[C@H](O)C[C@H]3C(=O)N3CCOC[C@H]3C(=O)N[C@@H](C)C(=O)N3C[C@H](C)C[C@H]3C(=O)O[C@H]2C)cc1,63.2% (inactive)
15,C=C(CC(=O)OC)C(C)=O,104% (inactive)
16,O=C1/C(=C\c2cn(CC(O)CN3CCCCC3)c3ccccc23)c2ccccc2N1c1c(Cl)cccc1Cl (stereo unspecified),-73.9% (active)
17,CC/C=C(\C)C(CCC)(CN=O)C(=O)OCC (stereo unspecified),109% (inactive)
18,CN(C)C(=S)Sc1ccc([N+](=O)[O-])cc1[N+](=O)[O-],49.6% (inactive)
